HP1b chromo inh: blocks HP1-beta chromodomain binding to methylated histone tails | P83916 | AlphaScreen HP1-beta / biotin-H3K9me3 peptide binding | Potency, µM (doses to about 114 µM), without a hit: at the top dose activity change, negative = inhibition, most hits filed as inhibitors | actives 0.56% (n = 390,000); further: nearly all actives have a fitted effect of over 70% in size
Target sequence (P83916 whole entry, looked up): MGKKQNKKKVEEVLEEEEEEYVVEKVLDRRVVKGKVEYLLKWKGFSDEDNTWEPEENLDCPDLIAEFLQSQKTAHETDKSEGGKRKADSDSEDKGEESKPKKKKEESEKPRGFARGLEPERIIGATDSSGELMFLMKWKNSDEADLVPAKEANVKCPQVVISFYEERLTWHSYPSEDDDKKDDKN
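Compound inhibition of the preformed complex between 50 nM HP1-beta and 50 nM biotinylated H3K9me3 peptide was read by AlphaScreen. Buffer was PBS pH 7.4 with 0.01% Tween-20. Incubations ran 30 min at room temperature, with 10 ug/mL donor/acceptor beads.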
L3MBTL1 block: L3MBTL1 (human) inhibition; AlphaScreen L3MBTL1–H3K9me1 peptide binding; Potency, µM (highest dose often 57.1 µM), for the others: top-dose activity, negative = inhibition, usual class: inhibitors; actives 0.66% (n = 230,000); further: on the % scale 0 is the no-effect control and ±100 the full control effect; nearly all actives have a fitted effect of over 60% in size
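L3MBTL1 50 nM + b-AHA-H3(1-15)K9me1 75 nM, 30 min RT; compound added, 30 min RT; streptavidin donor/Ni-chelate acceptor beads 10 ug/mL each final, 30 min RT dark; AlphaScreen read.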
BAZ2B block: BAZ2B (human) inhibition; AlphaScreen BAZ2B-H3K14Ac peptide displacement; Potency, µM (top dose mostly 114 µM), for the others: top-dose activity change, negative = inhibition, actives largely listed as inhibitors; actives 4.4% (n = 360,000); further: on the % scale 0 is the no-effect control and ±100 the full control effect; nearly all actives have a fitted effect of over 60% in size
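Protein-peptide AlphaScreen: BAZ2B 50 nM, b-H3K14Ac 50 nM, 1x PBS pH 7.4 + 0.01% Tween-20. Preincubation 30 min RT; cpd 30 min RT (top 110 uM); beads 20 min RT, light-protected.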
GLS inhibitor: inhibitors of human glutaminase (GLS); O94925; GLS enzymatic activity, qHTS titration; Potency, µM (series often up to 45.5 µM), for inactives: top-dose activity change, negative = inhibition, most hits filed as inhibitors; actives 0.21% (n = 410,000); further: on the % scale 0 is the no-effect control and ±100 the full control effect
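hKGA in 45 mM KH2PO4 (pH 8.2), 0.02% Tween-20 with compound, then 1mM L-Glutamine (stock as added) plus glutamate oxidase/HRP/Amplex red coupling mix. Fluorescence read initially and after 30 min at RT; signal change reflects glutamate formation.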
JMJD2A Tudor: JMJD2A Tudor domain (human) inhibition; AID 504339; O75164; actives 4.4% (n = 390,000); AlphaScreen JMJD2A-Tudor / H3K4me3 peptide binding; Potency, µM (highest dose often 114 µM), without a hit: at the highest dose activity change, negative = inhibition, actives largely listed as inhibitors; further: on the % scale 0 is the no-effect control and ±100 the full control effect; nearly all actives have a fitted effect of over 50% in size
G9a block: blocks human histone lysine methyltransferase G9a; G9a H3K9 monomethylation, AlphaScreen, 2 h; Potency, µM (top dose mostly 102 µM), inactives show at the highest dose activity, negative = inhibition, usual class: inhibitors; AID 504332; actives 8.8% (n = 350,000); Q96KQ7; further: on the % scale 0 is the no-effect control and ±100 the full control effect; nearly all actives have a fitted effect of over 75% in size
Target sequence (Q96KQ7 913-1193 limits assumed): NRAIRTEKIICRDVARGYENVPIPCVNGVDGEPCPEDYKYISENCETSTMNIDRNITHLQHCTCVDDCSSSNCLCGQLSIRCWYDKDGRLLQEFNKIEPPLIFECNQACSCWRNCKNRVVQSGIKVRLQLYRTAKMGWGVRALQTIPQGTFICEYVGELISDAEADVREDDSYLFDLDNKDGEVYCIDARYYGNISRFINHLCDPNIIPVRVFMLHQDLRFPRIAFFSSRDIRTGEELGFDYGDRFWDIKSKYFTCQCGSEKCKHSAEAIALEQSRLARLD
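G9a (20 nM) preincubated 15 min RT with compounds, then 500 nM biotinylated H3K9 peptide and 20 uM SAM added; 2 h RT reaction. Monomethyl-H3K9 product detected by AlphaScreen with anti-H3K9me1 antibody, streptavidin donor and anti-rabbit IgG acceptor beads.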
Numbers without * were called inactive; ? = inconclusive; / = no result given; [ ] = dose if it differs, or a comment. Only some compounds are listed: those with a hit (about 10% of all), similar ones and a draw of the others. The call rests on the fitted dose curve; in most records, active means well fitted curve in the direction sought with a large enough effect; inconclusive means small, poorly fitted or top-dose-only effect, or another doubt; inactive means no such curve, though single readings can be large; an effect the other way counts as inactive or inconclusive. Potency means the concentration at half of the fitted maximal effect.

SMILES | HP1b chromo inh | L3MBTL1 block | BAZ2B block | GLS inhibitor | JMJD2A Tudor | G9a block
Cc1cc(OCC(O)CN2CCN(c3cccc(Cl)c3)CC2)ccc1Cl (stereo not given) | 6% | / | -13% | 6% | 79µM* | -9%[59 µM]
O=c1/c(=C/c2ccccc2)sc2nnc(-c3cccs3)n12 | -1% | 10% | 0% | -4% | -2% | /
CC(C)(C)NC(=S)NC(=O)C12CCC3CC(CC(C3)C1)C2 | 3% | -7% | 71µM* | -3% | ? | -34%
O=C(NCCCn1ccnc1)c1cccc(S(=O)(=O)Nc2ccc(Br)cc2)c1 | 20% | ? | -35% | -2% | -27% | 11µM*
Oc1ccc(CN2CCCCC2)c2cccnc12 | 1% | ? | 3.2µM* | -4% | 8.9µM* | ?
O=C(NC(=S)Nc1ncccn1)c1ccc(F)cc1 | -19% | / | ? | -3% | -22% | 8.9µM*
COc1ccc(-c2nnc(SCC(=O)Nc3cc(OC)ccc3OC)nc2-c2ccc(OC)cc2)cc1 | 4% | / | 7.9µM* | 5% | ? | -36%[59 µM]
N=C(N)CCCOc1ccccc1-c1ccccc1 | 38% | 8% | 2% | -4% | 3% | 5%[59 µM]
CN1CC=C2C(C#N)=C(N)C(C#N)(C#N)[C@H](c3cccc(Cl)c3)C2C1 (stereo not given in full) | 46% | / | -35% | -14% | -9% | 25µM*
O=C(NC1CC(=O)N(c2ccc(F)cc2)C1)c1cc2ccccc2o1 (stereo not given) | 44% | / | -2% | 3% | -9% | 3%[59 µM]
Cc1noc(Cn2c(=O)c3ccccc3n(CC(=O)Nc3ccccc3C(F)(F)F)c2=O)n1 | 20% | / | -7% | 0% | -10% | -11%[59 µM]
CC(C)c1ccc(/C=N/n2c(-c3ccccc3)n[nH]c2=S)cc1 | 20% | -4%[2.29 µM] | -1% | ? | ? | -10%[0.501 µM]
O=C(Nc1ccc2c(c1)OCO2)C1CCCCC1 | 27% | / | -17% | -9% | 11% | ?
c1ccc(-c2nnc(SCc3ccncc3)o2)cc1 | / | / | / | 6% | / | /
Cn1c(=O)c2cn(-c3ccc4c(c3)OCCO4)cc2n(C)c1=O | 25% | / | ? | -4% | 4% | ?
CCC(CC)N1CCN(C(=O)c2cc(OC)c(OC)c(OC)c2)CC1 | ? | -3% | ? | 8% | 50µM* | /
O=S(=O)(/N=C/c1c(O)ccc2ccccc12)c1cccs1 | / | / | 9% | / | / | 1.4µM*
Cc1cc(C)c(S(=O)(=O)N2CCCOC2CNC(=O)C(=O)NCCCn2ccnc2)c(C)c1 (stereo not given) | 20% | -7% | ? | -2% | 1% | 5%[59 µM]
COc1ccc(OC)c(CCNC(=O)Cn2nc(C)c3c(C)n(-c4ccc(C)cc4)nc3c2=O)c1 | 27% | / | 50µM* | -13% | -26% | /
CCOc1cc(-c2nn3cnnc3s2)cc(OCC)c1OCC | -9% | 3% | 3% | ? | 18µM* | 2%
CC1CCCCC1NCC(=O)Nc1ccccc1-c1ccccc1 (stereo not given) | -14% | 4% | ? | -4% | -13%[11.4 µM] | 6.3µM*
CCOc1ccc(-n2ccn3c(CC(C)CC(=O)O)nnc3c2=O)cc1 (stereo not given) | 43% | / | 0% | -3% | 3% | 12%[59 µM]
CCOc1ccccc1NC(=O)CSc1nc2c(oc3ccccc32)c(=O)n1-c1ccc(C)c(C)c1 | -9% | / | -9% | -4% | -18% | -28%[59 µM]
COc1ccc(CN(C(=O)c2ccccc2F)C2CCS(=O)(=O)C2)cc1 (stereo not given) | 6% | / | -6% | -13% | -9% | -5%[59 µM]

Screening data: PubChem BioAssay, National Center for Advancing Translational Sciences (NCATS)
